Compound activity from PubChem BioAssay.
C8 TRAIL sens – sensitizes caspase-8 expressing cells to TRAIL; NB7+C8 cells + TRAIL, ATPlite viability luminescence; inhibition (viability loss, TRAIL sensitization), % at 10 µM; actives 1% (n = 360,000); AID 624354;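 active means compounds causing at least 50% loss of cell viability in the single-dose screen, relative to plate controls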
HSP90 inh – inhibitors of HSP90 luciferase refolding in rabbit reticulocyte lysate. actives 0.91% (n = 290,000). inhibition, % at 5.6 µM. luciferase refolding luminescence, 3 h;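 active means inhibition above the screen-wide mean plus 3 SD, computed separately per campaign, cut at about 16% in these data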;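 further: inhibitors lower the luminescence because luciferase stays unfolded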
aSyn UTR inh – MLPCN primary screen, SNCA 5' untranslated region; actives 0.82% (n = 300,000); alpha-synuclein 5'UTR reporter, inhibitor activity; AID 1813; inhibition, % (tested at 7.5 µM); in the data active means inhibition above about 60%;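 further: H4 neuroglioblastoma cells stably carrying SNCA 5'UTR luciferase fusion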
HIF-2a inh – HIF-2a inhibition; 786-0 RCC cells HIF-2a reporter, luciferase luminescence, overnight; inhibition, % at 18.8 µM; actives 0.72% (n = 360,000); AID 624352;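 active means inhibition of the luminescence signal of 40% or more relative to plate controls, in a single-dose primary screen at 18.75 µM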
TROY NFkB inh – TROY signaling inhibition | Q293 LMP1-TROYcd NF-kB luciferase reporter, 4 h | inhibition, % at 10 µM | actives 0.98% (n = 360,000);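 active means compounds whose plate-normalised and pattern-corrected inhibition of the luciferase reporter signal at the single screening dose is 50% or more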
TWEAK-Fn14 inh – blocks TWEAK-Fn14 interaction in a reporter cell assay. TWEAK-stimulated Fn14 reporter cells, luciferase luminescence, 8 h. actives 2% (n = 360,000). inhibition, % at 10 µM; in the data active means inhibition above about 50%
HSP90 inh confirm – confirmation of HSP90 inhibitors; shares compounds with HSP90 inh; rabbit reticulocyte lysate, luciferase refolding luminescence, 3 h; inhibition, % at 5.9 µM; actives 64% (n = 2,300); AID 1846; in the data active means inhibition above about 18%
luciferase ctr – counter-screen for HSP90 inhibitors: inhibitors of firefly luciferase | shares compounds with HSP90 inh | purified native firefly luciferase, luminescence | inhibition, % at 5.9 µM | actives 48% (n = 2,300) | AID 1847;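 active means inhibition above the mean inhibition of all tested sample wells plus 3 SD, cut at about 10% in these data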
Target sequence (P08659 whole entry, looked up): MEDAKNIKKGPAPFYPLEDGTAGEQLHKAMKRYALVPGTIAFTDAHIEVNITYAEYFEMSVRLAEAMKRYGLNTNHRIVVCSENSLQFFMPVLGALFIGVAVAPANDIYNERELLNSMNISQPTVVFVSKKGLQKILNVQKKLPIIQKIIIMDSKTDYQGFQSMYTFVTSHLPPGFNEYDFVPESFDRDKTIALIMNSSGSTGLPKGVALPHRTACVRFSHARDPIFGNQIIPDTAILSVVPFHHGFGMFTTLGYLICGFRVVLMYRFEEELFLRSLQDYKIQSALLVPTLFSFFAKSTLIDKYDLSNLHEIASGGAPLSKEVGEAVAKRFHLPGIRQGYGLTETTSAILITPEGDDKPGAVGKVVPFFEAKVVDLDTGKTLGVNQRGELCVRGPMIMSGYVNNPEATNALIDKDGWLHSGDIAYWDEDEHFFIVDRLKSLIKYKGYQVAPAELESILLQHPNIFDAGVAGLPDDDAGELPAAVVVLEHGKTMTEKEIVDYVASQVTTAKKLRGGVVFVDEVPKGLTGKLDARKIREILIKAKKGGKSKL
Mdm2-MdmX confirm – confirmation of inhibitors of human Mdm2/MdmX interaction, set 2; SaOS-2 split-luciferase Mdm2/MdmX complementation, luminescence; actives 99% (n = 740); AID 504601; shares compounds with HIF-2a inh; inhibition, % at 8 µM;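 active means mean inhibition of the luminescence signal across two replicates at or above 26 percent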
HIF-2a inh conf – confirmation of HIF-2a inhibitors | shares compounds with HIF-2a inh | 786-0 RCC cells, HIF-2a luciferase reporter luminescence, overnight | inhibition, % at 18.8 µM | actives 56% (n = 1,800);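 active means mean inhibition across four replicates of at least 40 percent at the single tested concentration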
HIF-1a counter – HIF-1a inhibition counter-screen for HIF-2a hits; shares compounds with HIF-2a inh; MiaPaCa-2 HIF-1a luciferase reporter, desferoxamine, overnight; inhibition, % at 18.8 µM; actives 72% (n = 1,800); AID 651589;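 active means mean inhibition of the reporter signal across four replicates at the single tested dose of 50% or more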
A number is an active result; - = inactive; . = no result given. This is a sample that favours compounds with a hit; in the whole collection about 3.9% have one here.

SMILES | C8 TRAIL sens | HSP90 inh | aSyn UTR inh | HIF-2a inh | TROY NFkB inh | TWEAK-Fn14 inh | HSP90 inh confirm | luciferase ctr | HIF-2a inh conf | HIF-1a counter | others
CSc1ncccc1C(=O)N1CCC(C)(C(=O)O)C1 (stereo not drawn) | - | . | . | - | - | - | . | . | . | .
COc1cccc(Nc2nc(C(N)Cc3ccccc3)cs2)n1 (stereo not drawn) | - | . | . | - | - | - | . | . | . | .
Cc1ccc(C(=O)Nc2ccc3c(c2)OCCO3)c(C)c1 | 87.4 | 65.5 | 73.5 | 51.6 | 58.8 | 84.6 | 82.5 | 76.5 | 69.9 | -
COCCn1c(C)cc(C2=NNC(=Nc3ccccc3F)SC2)c1C | - | 77.3 | 91.4 | 77.9 | 89.4 | 105.4 | 62.2 | 55.4 | - | 71.3 | Mdm2-MdmX confirm=80.0
O=C(NC1=NCCS1)C1COc2ccccc2O1 (stereo not drawn) | - | 78.7 | 98.2 | 83.3 | 86.0 | 105.6 | 92.1 | 81.0 | 89.7 | 84.8
O=C(c1ccccc1)n1c2ccccc2c(=O)n1-c1ccccc1CCl | - | . | . | - | - | - | . | . | . | .
CCn1c(SCC(=O)NCc2ccco2)nc2ccccc2c1=O | - | - | - | - | - | - | . | . | . | .
CN(C)c1ccc(Nc2nc(N)c3ccccc3n2)cc1 | 83.9 | 70.5 | 109.1 | 47.2 | 66.8 | 95.1 | 92.1 | 78.3 | 79.0 | -
Cc1ccc2nc(NC(=O)CSCC(=O)OCC(=O)c3ccccc3)sc2c1 | - | 65.6 | 61.7 | 70.6 | 73.0 | 95.6 | 78.5 | - | 75.1 | 74.4
Nc1nc(NC2CCCCC2)nc(NCCO)c1[N+](=O)[O-] | - | - | - | - | - | - | . | . | . | .
Cc1csc(-c2nc3ccccc3n2C(C(=O)NC(C)(C)C)c2ccccc2)c1 (stereo not drawn) | - | . | . | - | . | . | . | . | . | .
O=C(CN1C(=O)c2ccccc2S1(=O)=O)c1ccccc1Cl | - | 53.2 | 100.6 | 48.4 | 84.6 | 101.9 | 76.2 | - | 75.5 | 67.8
Cc1ccc2nc(NC(=O)CCCC(=O)O)sc2c1 | - | 16.9 | 102.2 | 82.8 | 66.2 | 86.3 | 24.0 | - | 94.8 | 89.8
C[C@@H](NS(=O)(=O)c1cc(Cl)ccc1F)[C@H](O)c1ccccc1 | - | . | . | - | - | - | . | . | . | .
Cc1ccc(C(=O)CN2C(=O)c3ccccc3S2(=O)=O)cc1 | - | 24.4 | 109.4 | 86.9 | 82.9 | 98.9 | 56.7 | - | 87.2 | 81.7
COc1cccc(/C=N/Nc2ncccc2[N+](=O)[O-])c1OC | - | 67.4 | 91.6 | 50.9 | 74.7 | 100.1 | 76.5 | 70.3 | 74.2 | -
O=C(O)c1ccc(Nc2nc3c(s2)CCCC3)cc1 | - | 66.6 | - | 46.0 | - | 90.9 | 91.3 | 80.5 | 63.7 | 51.7
Cc1c(/C(O)=C2/C(=O)C(=O)N(Cc3cccnc3)C2c2ccccn2)cnn1-c1ccccc1 (stereo not drawn) | - | 75.4 | - | 67.2 | 91.5 | 101.4 | 23.9 | 30.1 | 52.1 | 55.6
COc1ccc(/C=C/C(=O)OCC(=O)NCCc2ccccc2)c(OC)c1 | - | . | . | - | - | - | . | . | . | .
C[C@@H]1CN([C@@H](C)CO)C(=O)CCCn2nncc2CO[C@@H]1CN(C)C(=O)Nc1ccc2c(c1)OCO2 | - | . | . | - | - | - | . | . | . | .
CCOC(=O)C1=CCN(S(=O)(=O)c2ccccc2C)C1c1cccc(C)c1 (stereo not drawn) | - | . | . | - | - | - | . | . | . | .
CCc1ccc(C(=O)Nc2nc3ccccc3[nH]2)cc1 | 96.3 | 79.6 | 87.9 | 63.0 | 80.3 | 97.9 | 90.5 | 85.0 | 84.3 | 83.7
COC(=O)Cc1ccccc1NS(=O)(=O)c1ccc(C)cc1 | - | . | . | - | . | . | . | . | . | .
O=C(O)CSCC(=O)Nc1ccc(C2CCCCC2)cc1 | - | 52.1 | 108.1 | 81.2 | 83.1 | 92.5 | 56.9 | - | 95.1 | 93.5
Cc1c(CC(=O)NCCCC(=O)O)c(=O)oc2cc3c(cc12)CCC(C)(C)O3 | - | 23.8 | - | 61.5 | - | 81.1 | 36.0 | - | 81.2 | 86.2
SMILES | C8 TRAIL sens | HSP90 inh | aSyn UTR inh | HIF-2a inh | TROY NFkB inh | TWEAK-Fn14 inh | HSP90 inh confirm | luciferase ctr | HIF-2a inh conf | HIF-1a counter | others
O=C(NCCc1ccccc1)c1ccc2c(c1)OCCCO2 | 92.3 | 94.8 | 107.1 | 92.2 | 83.7 | 101.2 | 95.2 | 89.9 | . | . | Mdm2-MdmX confirm=99.5
O=C(CCCc1ccccc1)Nc1cccc(C(=O)O)c1 | - | 60.7 | - | 54.5 | - | - | 70.9 | 74.6 | 58.9 | -
Cc1nc2c(OCc3cc(Cl)cc(Cl)c3)cccn2c1N(C)C(=O)CCC1CCCC1 | - | . | . | - | - | - | . | . | . | .
CCOc1ccc(OCc2ccc(C(=O)O)o2)cc1 | - | 89.7 | - | 41.7 | - | 51.5 | 92.1 | 60.1 | - | -
CC(C)(C)c1ccc(/C=N/Nc2ccc(C(=O)O)cc2)cc1 | - | 58.4 | - | 74.2 | 59.2 | 92.7 | 85.7 | 82.8 | 76.4 | -
O=C(NCCc1ccccc1)c1ccc2c(c1)OCCO2 | 82.8 | 85.1 | 105.8 | 84.2 | 82.7 | 98.6 | 97.0 | 88.8 | 90.8 | 94.9
CCc1ccc(-c2nc(CSCC(=O)NCc3ccco3)c(C)o2)cc1 | - | 19.1 | 77.4 | 40.5 | - | 65.0 | 30.8 | - | 43.9 | -
COc1ccc(C(=O)Nn2c(SCC(=O)N3CCC(C)CC3)nc3ccccc3c2=O)cc1 | 52.4 | 73.4 | 82.8 | 51.2 | 81.2 | 97.1 | 71.2 | 67.4 | 67.2 | 77.6
COc1cc(Cl)c(C)cc1NC(=O)COc1ccc(C)nc1[N+](=O)[O-] | - | . | . | - | - | - | . | . | . | .
CCN1CCN(c2ccc(S(=O)(=O)N3CCOCC3)cc2NC(=O)c2cccc([N+](=O)[O-])c2)CC1 | - | . | . | - | - | - | . | . | . | .
COC(=O)[C@H](CC(C)C)NC(=O)/C=C/[C@H]1O[C@@H](n2ccc(=O)[nH]c2=O)[C@H](O)[C@@H]1O | - | . | . | - | - | - | . | . | . | .
CSCCC(C(=O)NC1CCCC1)n1c(C2CCCC2)nc2ccccc21 (stereo not drawn) | - | . | . | - | . | . | . | . | . | .
C[C@H]1CN([C@@H](C)CO)C(=O)c2cc(C#CC3(O)CCCC3)cnc2O[C@H]1CN(C)C(=O)C1CC1 | - | . | . | - | - | - | . | . | . | .
CCc1ccc(/C=C2\SC(=S)N(CCCC(=O)Nc3ccccn3)C2=O)cc1 | 63.2 | 27.9 | 72.6 | 95.6 | 71.5 | - | 32.5 | - | . | . | Mdm2-MdmX confirm=95.2
COc1ccccc1CC(=O)O/N=C(\N)c1ccccn1 | - | - | - | - | - | - | . | . | . | .
CC1(C(=O)NS(=O)(=O)c2ccccc2Cl)CCN1C(=O)C/C=C/c1ccccc1 (stereo not drawn) | - | . | . | - | - | - | . | . | . | .
Cc1nc(C)c(C(=O)Nc2ncc([N+](=O)[O-])s2)o1 | - | 47.0 | - | 56.0 | - | 85.4 | 65.8 | 40.6 | 58.8 | -
